Results filed as inconclusive are left out. The source made the active and inactive calls. Calls follow the shape of the dose curve; as a rule, active = well fitted inhibition curve with a large enough effect; inconclusive = small, poorly fitted or top-dose-only effect; inactive = no such curve, though single readings can be large or run the other way.
Assay: InCell qHTS Assay for Inhibitors of the mTORC1 Signaling Pathway in MEF (Tsc2-/-, p53-/-) Cells: Hit Validation;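 also: phospho-S6 Ser235/236 signal normalized to propidium iodide cell count per well; nearly all actives have a fitted effect of over 75% in size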
Conditions: phospho-rpS6 immunofluorescence, 24 h; activity change, negative = inhibition: at 38.3 µM (top of the series)
`Cc1ccc(-c2nn(C)c(=O)c3ccccc23)cc1S(=O)(=O)NCCCN(C)C` showed an activity change, negative = inhibition of -100%.
In the case of `Cc1cccc(Oc2coc3cc(OCC(=O)NC4CCCCC4)ccc3c2=O)c1`, the activity change, negative = inhibition is reported as -100%.
For `Cc1ccc(-c2cc(C(=O)N3CCN(c4ccccc4)CC3)c3ccccc3n2)cc1C`, the activity change, negative = inhibition was -100%.
For `Cc1ccc(NC(=O)c2nc(S(=O)(=O)Cc3cccc(C)c3)ncc2Cl)cc1`, the Potency was 14.7 µM (active).
`O=S(=O)(NCc1nc2cccnc2n1Cc1ccccc1Cl)c1ccc(F)c(Cl)c1` gave an activity change, negative = inhibition of -100%.
Work on `CC(C)(C)C(=O)Nc1ccc(-c2nc3ccc(NC(=O)C(C)(C)C)cc3[nH]2)cc1` yielded an activity change, negative = inhibition of -27%.
In the case of `O=C(NCc1ccc(Cl)cc1)C(=O)NCC(c1cccs1)S(=O)(=O)c1ccc(Cl)cc1` (configuration not stated), the activity change, negative = inhibition is reported as -100%.
`CCOC(=O)c1c(NC(=O)c2cc(CC)on2)sc(C(C)=O)c1C` gave an activity change, negative = inhibition of -100%.
Work on `O=C(Nc1cccc(C(F)(F)F)c1)c1cnn(-c2cccc(F)c2)c1C1CCNCC1` yielded an activity change, negative = inhibition of -100%.
With `COC(=O)c1cc2sc(C)cc2n1Cc1ccccc1` the activity change, negative = inhibition was -100%.
Molecule `O=C(NCc1ccccc1Cl)C(=O)NCC(c1cccs1)S(=O)(=O)c1cccs1` (configuration not stated) has an activity change, negative = inhibition of -100%.
With `CCC1CCc2nc3sc(C(=O)Nc4cccc(F)c4)c(N)c3cc2C1` (configuration not stated) the activity change, negative = inhibition was -100%.
Work on `COc1ccc(OCC(=O)NCc2ccc3c(c2)CCN3C(=O)c2ccccc2)cc1` yielded an activity change, negative = inhibition of -100%.
In the case of `CCC(Sc1nncn2c1cc1oc(C)cc12)C(=O)Nc1ccc(F)cc1` (configuration not stated), the activity change, negative = inhibition is reported as -100%.
`Cc1c(C(=O)Nc2ccc(F)cc2F)nnn1-c1ccccc1Br` gave an activity change, negative = inhibition of -100%.
With `CCOc1ccc(Nc2nc(N)c(C(=O)c3ccccc3Cl)s2)cc1` the activity change, negative = inhibition was -100%.
For `COc1cc(OC)cc(C(=O)NCCc2csc(-c3cccc(C)c3)n2)c1`, the activity change, negative = inhibition was 1.72%.
Work on `Cc1nc2ccc(S(=O)(=O)CCC(=O)Nc3ccc(Cl)cc3)cc2s1` yielded an activity change, negative = inhibition of -100%.
`COc1ccc(OCC(=O)Nc2ccc3nn(-c4ccc(OC)cc4)nc3c2)cc1` gave an activity change, negative = inhibition of -100%.
`COc1cc(C(=O)n2nc(C)c(Sc3ccc(Cl)cc3)c2C)cc(OC)c1OC` gave an activity change, negative = inhibition of -100%.
Molecule `CCc1ccccc1NC(=O)CSCc1cnn(-c2ccccc2)c1-n1cccc1` has an activity change, negative = inhibition of -100%.
Molecule `Cc1ccccc1S(=O)Cc1ccc(C(=O)N2CCN(c3cccc(C)c3C)CC2)o1` (configuration not stated) has an activity change, negative = inhibition of -28.4%.
For `COc1ccccc1C(=O)Nc1ccc2nc(N3CCC(C)CC3)cc(C)c2c1`, the activity change, negative = inhibition was -100%.
Work on `O=C(NCCSc1c(-c2ccc(F)cc2)[nH]c2ccccc12)c1ccc(S(=O)(=O)N2CCOCC2)cc1` yielded an activity change, negative = inhibition of -100%.
In the case of `CCc1ccc(-n2c(=O)c3c4c(sc3n(CC(=O)c3ccc(F)cc3)c2=O)CCC4)cc1`, the Potency is reported as 9.27 µM (active).
In the case of `CCN(c1ccccc1)S(=O)(=O)c1ccc(NC(=O)c2nc(S(C)(=O)=O)ncc2Cl)cc1`, the Potency is reported as 3.69 µM (active).
For `CCc1ccc(OCC(=O)N(Cc2ccc(C)cc2)Cc2ccco2)cc1`, the activity change, negative = inhibition was -100%.
In the case of `CCOc1c(Br)cc(C2CC(=O)Nc3cc4c(cc32)OCO4)cc1OC` (configuration not stated), the activity change, negative = inhibition is reported as -100%.
Molecule `Cc1ccc(-n2ncc(C(=O)NCCCN3CCc4ccccc4C3)c2C2CCN(C(=O)OC(C)(C)C)CC2)c(C)c1` has an activity change, negative = inhibition of -100%.
For `CCN(CC)c1ccc(NC(=O)CCS(=O)(=O)c2cccc3nsnc23)c(C)c1`, the activity change, negative = inhibition was -100%.
With `CCS(=O)(=O)c1oc(-c2ccc(F)cc2)nc1S(=O)(=O)c1ccccc1` the Potency was 0.736 µM (active).
`O=C(/C=C/c1ccco1)Nc1ccc(Cl)c(-c2nc3cc(Cl)ccc3o2)c1` showed an activity change, negative = inhibition of -100%.
`COc1ccc(OCc2nc3c4c(-c5ccccc5)c(-c5ccccc5)oc4ncn3n2)cc1` showed an activity change, negative = inhibition of -100%.
In the case of `CCOc1ccc(CCNCc2c(C(=O)O)n(Cc3ccc(C)cc3)c3cc(OC)ccc23)cc1`, the activity change, negative = inhibition is reported as -100%.
Work on `CCc1ccc(NC(=O)C2CCCN(S(=O)(=O)c3cccc4cccnc34)C2)cc1` (configuration not stated) yielded an activity change, negative = inhibition of -100%.
With `CCNS(=O)(=O)c1cc(-c2nnc(Nc3cccc(C(F)(F)F)c3)c3ccccc23)ccc1C` the activity change, negative = inhibition was -100%.
With `CCC1=Nc2cc(C(=O)NC3CCC(C)CC3)ccc2Sc2ccc(C)cc21` (configuration not stated) the activity change, negative = inhibition was -100%.

From PubChem BioAssay AID651791 (National Center for Advancing Translational Sciences (NCATS), 2012)
Potency is read from the fitted curve at half-maximal effect.
